Bioassay records deposited in PubChem by Broad Institute.
miR-122 inh: miR-122 suppressors via Renilla sensor increase, primary screen, cell-based, Huh7 psiCHECK-miR122, Renilla luciferase, single point | activation, % at 12.5 µM | AID 623901, 2012 | 340,000 tested, 0.14% active | 48 h;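 active means mean activation of 30% or more, with every replicate also reaching 30%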;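 further: 0% = median of neutral control wells and 100% = median of positive control wells; higher luciferase signal means stronger suppression of miR-122 activity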
* hit, by the source's call. This excerpt belongs to a sample that is enriched for hits.

SMILES | miR-122 inh
C[C@@H]1CN([C@@H](C)CO)C(=O)c2cc(-c3cncnc3)cnc2O[C@@H]1CN(C)Cc1ccc(F)cc1 | 1.4
O=C(Nc1ccc(Br)c(Cl)c1)c1ccco1 | -143.9
COc1cccc(C#Cc2cnc3c(c2)C(=O)N([C@@H](C)CO)C[C@H](C)[C@@H](CN(C)C(=O)C2CCCCC2)O3)c1 | -1.8
C[C@@H]1CN([C@@H](C)CO)S(=O)(=O)c2ccc(-c3cncnc3)cc2O[C@H]1CN(C)Cc1ccccc1 | -0.2
COCC(=O)N(C)C[C@H]1Oc2cc(-c3ccccc3)ccc2S(=O)(=O)N([C@H](C)CO)C[C@H]1C | 8.1
N=c1c2c(-c3ccccc3)c(-c3ccccc3)n(Cc3ccco3)c2ncn1CCO | 43.2*
COc1cccc(C#Cc2ccc3c(c2)O[C@@H](CN(C)S(=O)(=O)c2ccccc2F)[C@@H](C)CN([C@H](C)CO)S3(=O)=O)c1 | -1.3
CCNC(=O)CCC(=O)Nc1cc(Cl)ccc1C | 35.8*
C[C@H]1CN([C@@H](C)CO)S(=O)(=O)c2ccc(C#CC(C)(C)O)cc2O[C@@H]1CN(C)CC1CC1 | 3.2
C[C@H](CO)N1C[C@H](C)[C@H](CN(C)C(=O)Nc2ccccc2)Oc2cc(-c3cccc(C(=O)N(C)C)c3)ccc2S1(=O)=O | 3.8
COc1ccc(C#Cc2ccc3c(c2)O[C@H](CN(C)C(=O)CN2CCOCC2)[C@H](C)CN([C@@H](C)CO)S3(=O)=O)cc1 | 54.5*
O=C(Cc1cccc2ccccc12)Nc1ccc(OC(F)F)c(Cl)c1 | -94.0
C[C@H](CO)N1C[C@H](C)[C@H](CN(C)Cc2ccc(-c3ccccc3)cc2)Oc2cc(C#C[C@@H](C)O)ccc2S1(=O)=O | 40.7*
C[C@@H]1CN([C@@H](C)CO)C(=O)Cc2cc(NC(=O)Nc3cccc4ccccc34)ccc2O[C@@H]1CN(C)C(=O)NC1CCCCC1 | -167.0
C[C@H](CO)N1C[C@H](C)[C@@H](CN(C)CC2CCCC2)Oc2ncc(C#Cc3cccc(F)c3)cc2C1=O | 6.4
CC(=O)Nc1ccc2c(c1)C(=O)N(C)[C@H]1CC[C@H](CC(=O)NC3CCCCC3)O[C@@H]1CO2 | 63.3*
C[C@@H]1CN([C@H](C)CO)C(=O)c2cc(-c3ccc(F)cc3)cnc2O[C@@H]1CN(C)Cc1ccccn1 | 1.0
CC(=O)N(C)C[C@H]1Oc2cc(C#C[C@@H](C)O)ccc2S(=O)(=O)N([C@@H](C)CO)C[C@@H]1C | -4.8
COc1cccc(NC(=O)N(C)C[C@@H]2Oc3cc(-c4cccc(C(=O)N(C)C)c4)ccc3S(=O)(=O)N([C@H](C)CO)C[C@H]2C)c1 | -1.4
C=CCc1ccccc1OCC(O)CN1CCN(CCN2C(=O)c3cccc4cccc(c34)C2=O)CC1 (stereo not drawn) | 46.5*
CCC(=O)Nc1ccc2c(c1)C(=O)N(C)C[C@@H](OC)[C@@H](C)CN(C(C)=O)[C@@H](C)CO2 | -2.7
COCC#Cc1cnc2c(c1)C(=O)N([C@H](C)CO)C[C@@H](C)[C@@H](CN(C)C(=O)Nc1c(C)noc1C)O2 | -0.5
C[C@@H]1CN([C@H](C)CO)C(=O)c2cc(C#CC3(O)CCCC3)cnc2O[C@@H]1CN(C)Cc1cncnc1 | 1.8
C[C@@H]1CN([C@@H](C)CO)C(=O)c2cc(-c3cncnc3)cnc2O[C@H]1CN(C)Cc1ccccc1 | -4.2
C[C@H](CO)N1C[C@H](C)[C@@H](CN(C)CC2CCCC2)Oc2ncc(-c3cccc(F)c3)cc2C1=O | -3.7
SMILES | miR-122 inh
CC(C)C#Cc1cnc2c(c1)C(=O)N([C@H](C)CO)C[C@H](C)[C@@H](CN(C)C(=O)c1ccccc1)O2 | 3.3
Cc1ccc(-c2cnc3c(c2)C(=O)N([C@H](C)CO)C[C@@H](C)[C@H](CN(C)CC2CCCCC2)O3)cc1 | 32.1*
C[C@@H]1CN([C@@H](C)CO)C(=O)c2cc(C#Cc3ccccn3)cnc2O[C@H]1CN(C)Cc1cncnc1 | 5.6
CO[C@@H]1CN(C)C(=O)c2cc(NC(=O)C3CCOCC3)ccc2OC[C@@H](C)N(C)C[C@@H]1C | -1.8
C[C@H](CO)N1C[C@H](C)[C@H](CN(C)CC2CCCCC2)Oc2c(NC(=O)C3CCOCC3)cccc2C1=O | -104.3
C/C=C/c1ccc2c(c1)O[C@H](CN(C)C(=O)Nc1ccc(OC)cc1)[C@H](C)CN([C@@H](C)CO)S2(=O)=O | 6.2
C[C@H]1CN([C@@H](C)CO)C(=O)c2cc(-c3cccc(F)c3)cnc2O[C@H]1CN(C)Cc1ccncc1 | 3.3
COc1cccc(C#Cc2ccc3c(c2)O[C@@H](CN(C)C(=O)CN2CCOCC2)[C@@H](C)CN([C@H](C)CO)S3(=O)=O)c1 | 5.2
COc1ccccc1-c1cnc2c(c1)C(=O)N([C@H](C)CO)C[C@@H](C)[C@@H](CN(C)Cc1ccccc1)O2 | -2.5
COc1cccc(C#Cc2ccc3c(c2)O[C@H](CN(C)C(C)=O)[C@H](C)CN([C@H](C)CO)S3(=O)=O)c1 | 5.0
CCOc1ccc2nc(NS(=O)(=O)c3cccs3)sc2c1 | 33.9*
C[C@@H]1CN([C@@H](C)CO)C(=O)c2cc(C#CC3(O)CCCC3)cnc2O[C@H]1CN(C)S(=O)(=O)c1ccccc1 | -2.8
COc1ccc(S(=O)(=O)N(C)C[C@@H]2Oc3cc(-c4ccccc4OC)ccc3S(=O)(=O)N([C@@H](C)CO)C[C@H]2C)cc1 | 0.3
COc1cccc(C#Cc2ccc3c(c2)O[C@@H](CN(C)C(=O)CN2CCOCC2)[C@H](C)CN([C@@H](C)CO)S3(=O)=O)c1 | 4.9
COc1ccc(S(=O)(=O)N(C)C[C@@H]2Oc3cc(-c4cccc(F)c4)ccc3S(=O)(=O)N([C@@H](C)CO)C[C@H]2C)cc1 | 39.7*
COCC(=O)N(C)C[C@@H]1Oc2ncc(C#Cc3ccccc3OC)cc2C(=O)N([C@H](C)CO)C[C@H]1C | 1.3
COc1ccccc1-c1cnc2c(c1)C(=O)N([C@H](C)CO)C[C@H](C)[C@@H](CN(C)CC1CCCC1)O2 | 3.3
C[C@@H]1CN([C@H](C)CO)C(=O)c2cc(C#CC3(O)CCCC3)cnc2O[C@@H]1CN(C)S(C)(=O)=O | 4.6
O=S(=O)(Nc1cccc2ncccc12)c1cccs1 | -234.4
C[C@H](CO)N1C[C@H](C)[C@H](CN(C)C(=O)Nc2ccc(F)cc2)Oc2ncc(-c3cccnc3)cc2C1=O | 5.6
CC(C)CC#Cc1cnc2c(c1)C(=O)N([C@H](C)CO)C[C@@H](C)[C@H](CN(C)C(=O)Nc1cccc(F)c1)O2 | -6.8
CC(C)C#Cc1ccc2c(c1)O[C@H](CN(C)C(=O)c1ccncc1)[C@H](C)CN([C@H](C)CO)S2(=O)=O | 52.8*
C[C@H](O)C#Cc1ccc2c(c1)O[C@@H](CN(C)C)[C@H](C)CN([C@@H](C)CO)S2(=O)=O | 0.0
COCC(=O)N(C)C[C@@H]1Oc2cc(-c3cccc(F)c3)ccc2S(=O)(=O)N([C@@H](C)CO)C[C@H]1C | -2.2
C[C@H](CO)N1C[C@H](C)[C@H](CN(C)Cc2cncnc2)Oc2ncc(C#Cc3ccccn3)cc2C1=O | -2.8
C[C@@H]1CN([C@H](C)CO)S(=O)(=O)c2ccc(C#Cc3ccc(F)cc3)cc2O[C@@H]1CN(C)S(C)(=O)=O | -22.4
CO[C@@H]1CN(C)C(=O)c2ccc(NC(C)=O)cc2OC[C@@H](C)N(S(C)(=O)=O)C[C@H]1C | -3.9
